Assay results from PubChem BioAssay (EPA / NIEHS).
Results filed as inconclusive are left out. The source made the active and inactive calls. Rule for the calls: active = hit-call score of the fitted dose curve at least 0.9, where 1 is the maximum; inconclusive = response in the unintended direction; inactive = score below 0.9.

Target: Thyroid hormone receptor alpha (Rattus norvegicus) + Thyroid hormone receptor beta (Rattus norvegicus) (UniProt P18113+P63059)
Assay: TOX21_TR_LUC_GH3_Antagonist_Followup: Tox21 GH3 Thyroid Hormone Receptor Antagonism Luciferase Follow-Up Assay (AID 2283942)
In short: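 Antagonist mode: GH3 cells seeded 1,500/well, compounds at 15 concentrations (92 uM to 5nM final) plus T3 at 1.0 nM final, 24 h at 37C. Luciferase read with ONE-Glo after 30 min at room temperature.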

| Compound | outcome | AC50 |
| --- | --- | --- |
| CC(=O)O[C@@]12CO[C@@H]1C[C@H](O)[C@@]1(C)C(=O)[C@H](O)C3=C(C)[C@@H](OC(=O)[C@H](O)[C@@H](NC(=O)OC(C)(C)C)c4ccccc4)C[C@@](O)([C@@H](OC(=O)c4ccccc4)[C@H]21)C3(C)C | inactive |  |
| O=C(O)c1cccnc1Nc1cccc(C(F)(F)F)c1 | inactive |  |
| C#C[C@]1(O)CC[C@H]2[C@@H]3CCC4=C(CCC(=O)C4)[C@H]3CC[C@@]21C | inactive |  |
| O=C1c2ccccc2-c2n[nH]c3cccc1c23 | inactive |  |
| CCCCCCC[N+](CC)(CC)CCCCc1ccc(Cl)cc1 | inactive |  |
| O=c1[nH]c(=O)n([C@H]2C[C@H](O)[C@@H](CO)O2)cc1C(F)(F)F | inactive |  |
| CC(=O)OCC(=O)[C@H]1CC[C@H]2[C@@H]3CCC4=CC(=O)CC[C@]4(C)[C@H]3CC[C@]12C | inactive |  |
| C/C=C1/C(=O)C[C@H]2[C@@H]3CCC4=CC(=O)CC[C@]4(C)[C@H]3CC[C@]12C | inactive |  |
| Cc1nc2ccc(CN(C)c3ccc(C(=O)N[C@@H](CCC(=O)O)C(=O)O)s3)cc2c(=O)[nH]1 | inactive |  |
| COc1cc(NCc2ccc3nc(N)nc(N)c3c2C)cc(OC)c1OC | inactive |  |
| COC(=O)Nc1nc2ccc(S(=O)c3ccccc3)cc2[nH]1 (configuration not stated) | inactive |  |
| Cc1ccc(Nc2nccc(N(C)c3ccc4c(C)n(C)nc4c3)n2)cc1S(N)(=O)=O |  | 31.3 µM (active) |
